{
  "source": "ChEMBL document CHEMBL1201862",
  "about": "“PubChem BioAssay data set” (2004)",
  "note": "Among all 400,000 compounds or so, about 2,100 (0.53%) were called active. Another 14% or so got no clear call; they are omitted. The rule behind the calls is not given here. The sample as a whole holds a higher share of actives than the screen did.",
  "data": [
    {"target": "Ataxin-2 (Homo sapiens) (UniProt Q99700)", "sequence (Q99700 whole entry)": "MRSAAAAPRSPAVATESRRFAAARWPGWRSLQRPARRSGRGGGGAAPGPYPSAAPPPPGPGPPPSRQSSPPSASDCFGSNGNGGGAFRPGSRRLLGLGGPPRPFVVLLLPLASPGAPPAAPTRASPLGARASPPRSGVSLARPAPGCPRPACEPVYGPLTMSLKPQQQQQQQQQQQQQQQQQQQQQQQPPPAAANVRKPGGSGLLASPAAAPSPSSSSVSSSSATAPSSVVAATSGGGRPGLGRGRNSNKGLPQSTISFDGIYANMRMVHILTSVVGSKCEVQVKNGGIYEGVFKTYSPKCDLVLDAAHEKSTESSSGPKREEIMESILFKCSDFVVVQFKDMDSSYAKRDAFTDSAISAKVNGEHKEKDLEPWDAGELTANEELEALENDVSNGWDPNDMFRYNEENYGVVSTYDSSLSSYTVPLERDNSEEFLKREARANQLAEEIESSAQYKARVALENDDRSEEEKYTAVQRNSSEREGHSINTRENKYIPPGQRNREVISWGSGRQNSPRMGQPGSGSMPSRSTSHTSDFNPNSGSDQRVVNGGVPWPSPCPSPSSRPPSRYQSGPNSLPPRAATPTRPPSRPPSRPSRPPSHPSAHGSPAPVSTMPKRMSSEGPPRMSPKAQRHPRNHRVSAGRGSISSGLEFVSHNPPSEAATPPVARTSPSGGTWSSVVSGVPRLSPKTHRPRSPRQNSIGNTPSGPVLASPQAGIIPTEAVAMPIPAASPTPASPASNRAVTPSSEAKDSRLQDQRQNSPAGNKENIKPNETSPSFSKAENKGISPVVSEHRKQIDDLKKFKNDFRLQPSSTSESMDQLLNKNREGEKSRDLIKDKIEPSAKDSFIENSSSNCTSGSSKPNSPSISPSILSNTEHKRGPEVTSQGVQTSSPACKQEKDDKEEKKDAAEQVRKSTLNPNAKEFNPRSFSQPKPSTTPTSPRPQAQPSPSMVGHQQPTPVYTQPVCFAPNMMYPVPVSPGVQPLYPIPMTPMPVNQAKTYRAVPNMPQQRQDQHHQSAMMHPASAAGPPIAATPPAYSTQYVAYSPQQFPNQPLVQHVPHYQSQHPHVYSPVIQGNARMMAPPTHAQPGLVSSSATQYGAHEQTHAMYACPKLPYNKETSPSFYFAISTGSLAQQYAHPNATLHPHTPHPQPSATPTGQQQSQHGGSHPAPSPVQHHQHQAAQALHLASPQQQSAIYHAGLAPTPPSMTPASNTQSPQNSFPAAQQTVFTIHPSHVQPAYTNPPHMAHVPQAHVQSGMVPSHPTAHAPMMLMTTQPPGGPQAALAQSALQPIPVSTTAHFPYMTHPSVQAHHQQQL", "assay": "qHTS for Inhibitors of ATXN expression.", "format": "functional", "values": [
      {"smiles": "COc1ccc(/C=C/c2nc(C#N)c(N3CCCCC3)o2)cc1OC", "Potency": "inactive"},
      {"smiles": "Cc1cccc(-n2nc(C)c3c2N=C2CCCC(O)=C2C3c2ccccn2)c1", "note": "(stereo unspecified)", "Potency": "inactive"},
      {"smiles": "NNC(=O)C1CC1(c1ccccc1)c1ccccc1", "note": "(stereo unspecified)", "Potency": "inactive"},
      {"smiles": "O=c1c(Cl)c(Cl)cnn1Cc1nnc(-c2ccccc2Br)o1", "Potency": "39.8 µM (active)"},
      {"smiles": "CCOC(=O)c1c(C)[nH]c(C)c1C(=O)COC(=O)c1ccc(S(=O)(=O)C(F)F)cc1", "Potency": "inactive"},
      {"smiles": "Cc1cccc(C)c1NC(=O)COC(=O)c1c2c(nc3ccccc13)/C(=C\\c1ccc3c(c1)OCO3)CCC2", "Potency": "inactive"},
      {"smiles": "O=C(CCS(=O)(=O)c1ccccc1)N(CCCN1CCOCC1)c1nc2ccc(F)cc2s1", "Potency": "25.1 µM (active)"},
      {"smiles": "Cc1[nH]c2ccccc2c1C(=O)CN1C(=O)NC2(CCCCCC2)C1=O", "Potency": "inactive"},
      {"smiles": "CCCn1c(=O)n(CC(=O)NCC2CCCO2)c(=O)c2c3c(sc21)COC(C)(C)C3", "note": "(stereo unspecified)", "Potency": "inactive"},
      {"smiles": "CCn1c(/C=C/c2c[nH]c3ccccc23)nc2ccccc2c1=O", "Potency": "inactive"},
      {"smiles": "O=C(O)c1ccc(Nc2c3ccccc3nc3ccccc23)cc1", "Potency": "inactive"},
      {"smiles": "Cc1cc(SCC(=O)Nc2cccnc2Cl)nc2ccccc12", "Potency": "inactive"},
      {"smiles": "C=C(C)COc1ccc(-c2[nH]nc(C)c2-c2ccc(Br)cc2)c(O)c1", "Potency": "25.1 µM (active)"},
      {"smiles": "Cc1cccc(NC(=O)c2c(C)nn(-c3ccccc3)c2Cl)c1", "Potency": "inactive"},
      {"smiles": "C=CCNc1nc2ccccc2nc1NS(=O)(=O)c1ccc(F)cc1", "Potency": "inactive"},
      {"smiles": "NC(=S)N/N=C1\\CCOc2ccc(Cl)cc21", "Potency": "22.4 µM (active)"},
      {"smiles": "Cc1csc(N=Nc2ccc(N(C)C)cc2)[n+]1[O-]", "Potency": "14.1 µM (active)"},
      {"smiles": "CCC(C(=O)NCc1cccc(C)c1)n1nc(C)c2c(C)n(-c3ccccc3)nc2c1=O", "note": "(stereo unspecified)", "Potency": "inactive"},
      {"smiles": "C=CCn1cc[n+](-c2nc3ccccc3nc2[N-]S(=O)(=O)c2cccs2)c1", "Potency": "inactive"},
      {"smiles": "O=C(CCCCCn1c(=S)[nH]c2ccc(N3CCOCC3)cc2c1=O)NCc1cccc(Cl)c1", "Potency": "inactive"},
      {"smiles": "CC1CCN(c2nnc(-c3ccccc3)c3ccccc23)CC1", "Potency": "inactive"},
      {"smiles": "O=C(NC1CC1)c1cc(-c2ccc(Br)cc2)nc2ccccc12", "Potency": "inactive"},
      {"smiles": "O=C(CC(=O)N/N=C/c1ccc(C(=O)O)cc1)NCCc1ccccc1", "Potency": "inactive"},
      {"smiles": "CCCS(=O)(=O)c1nnnn1-c1cccc(OC)c1", "Potency": "35.5 µM (active)"},
      {"smiles": "CC1CCc2sc(C(=O)OCC(=O)NC(C)C)cc2C1", "note": "(stereo unspecified)", "Potency": "inactive"},
      {"smiles": "O=C(COC(=O)CCSc1ccc(Cl)cc1)NCc1ccccc1", "Potency": "inactive"},
      {"smiles": "Cc1nnc(SCc2cccc3ccccc23)s1", "Potency": "inactive"},
      {"smiles": "OC(c1ccccc1)(c1ccccc1)C1CCN(CCCOc2cccc(OC(F)(F)F)c2)CC1", "Potency": "35.5 µM (active)"},
      {"smiles": "COc1cc(C(=O)NN=C(S)Nc2ccc(S(N)(=O)=O)cc2)cc(OC)c1OC", "Potency": "inactive"},
      {"smiles": "Nc1ccc(C#Cc2ccc3c(=O)c4ccccc4oc3c2)cc1", "Potency": "inactive"},
      {"smiles": "CC(C)[C@H](NC(=O)OC(C)(C)C)c1nnc(S(=O)(=O)Cc2c(F)cccc2Cl)o1", "Potency": "22.4 µM (active)"},
      {"smiles": "Nc1ccc2nc3c(=O)n(CCc4ccccc4)c(=O)[nH]c3nc2c1", "Potency": "inactive"},
      {"smiles": "CCS(=O)(=O)c1nc(S(=O)(=O)c2ccc(Cl)cc2)c(N2CCN(CCO)CC2)s1", "Potency": "inactive"},
      {"smiles": "CC1(C)CC(N/C=C2/C(=O)N(Cc3ccc4c(c3)OCO4)C(=O)c3ccccc32)CC(C)(C)N1", "Potency": "21.2 µM (active)"},
      {"smiles": "Cn1c(=O)c(/C=C/c2ccc(F)cc2)nc2ccccc21", "Potency": "inactive"},
      {"smiles": "CCc1cc(=O)oc2c(C)c3c(cc12)CN(CCc1ccccc1)CO3", "Potency": "inactive"},
      {"smiles": "Cc1cccc(N2CCN(C(S)=Nc3ccc4nc(N5CCN(C)CC5)cc(C)c4c3)CC2C)c1", "note": "(stereo unspecified)", "Potency": "39.8 µM (active)"},
      {"smiles": "C[C@H]1CN([C@@H](C)CO)S(=O)(=O)c2ccc(Br)cc2O[C@@H]1CN(C)Cc1cccc(F)c1", "Potency": "25.1 µM (active)"},
      {"smiles": "CC(Sc1nc(-c2ccc(F)cc2)cs1)C(=O)N1c2ccccc2CC1C", "note": "(stereo unspecified)", "Potency": "inactive"},
      {"smiles": "COc1ccccc1CCC(=O)NNC(=O)Cn1nc(C)cc1C", "Potency": "inactive"},
      {"smiles": "N=c1oc2cc(O)ccc2cc1C(=O)Nc1ccc(Cl)cc1", "Potency": "inactive"},
      {"smiles": "CN(C)CCn1cnc2c(c1=N)C(c1ccccc1)c1ccc3ccccc3c1O2", "note": "(stereo unspecified)", "Potency": "28.2 µM (active)"},
      {"smiles": "N=c1c(C(=O)NCc2ccc(F)cc2)cc2c(=O)n3ccccc3nc2n1Cc1cccnc1", "Potency": "inactive"},
      {"smiles": "O=C(NC1CCN(Cc2ccccc2)CC1)c1ccccc1Cl", "Potency": "inactive"},
      {"smiles": "S=C(NCCCN1CCOCC1)N1CCN(c2nc(-c3ccc(Cl)cc3)cs2)CC1", "Potency": "31.6 µM (active)"},
      {"smiles": "CCCCc1c(-c2ccccc2Br)ncn1CCc1ccccc1OC", "Potency": "28.2 µM (active)"},
      {"smiles": "CC(C)(C)c1ccc(C2=CC(c3ccccc3)n3ncnc3N2)cc1", "note": "(stereo unspecified)", "Potency": "inactive"},
      {"smiles": "CCOC(=O)c1cnc2ccc3ccccc3c2c1O", "Potency": "inactive"},
      {"smiles": "N=c1c(C(=O)NCC2CCCO2)cc2c(=O)n3ccccc3nc2n1C1CCCC1", "note": "(stereo unspecified)", "Potency": "inactive"},
      {"smiles": "Cc1cc(/C=C(\\C#N)C(=O)NC2CCCCCC2)c(C)n1C", "Potency": "inactive"},
      {"smiles": "CCc1nc2c(OCCC3CCCCC3)cccn2c1N(C)C(=O)C1CC1", "Potency": "35.5 µM (active)"}
    ]}
  ]
}
